# This is part of a sample that, as a whole, favours compounds with a hit. Of some 83,000 tested, about 20% had one in any assay.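 Testing used 96-well plates and a 48-hour single-concentration exposure. Example: -40 means 40% of the starting cells died.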 Values without a mark were called inactive. Activity calls are given as the source filed them. How the source made its calls: active means growth percent below 10; inactive means the rest.
# Tested on: EKVX NSCLC
# Assay: NCI-60 one-dose screen, 48 h (100 = growth as untreated, 0 = no growth, -100 = all killed)
# Conditions: 10 µM
row,SMILES,growth
1,CCOC(=O)N/C(=C1/OCCN1C)[P+](c1ccccc1)(c1ccccc1)c1ccccc1,64.3%
2,O=C(NO)c1ccc(CNc2nc(-c3ccccc3)c3ccccc3n2)cc1,15.6%
3,Cc1cc(C)nc(NS(=O)(=O)c2ccc(N/C(N)=N/c3nccc(-c4cccs4)n3)cc2)n1,83.5%
4,COc1cnc2c(c1)C(=O)c1c-2n(CCCNCCO)c(=O)c2cc(OC)c(OC)cc12,87.9%

# Tested on: SN12C renal
# Assay: as above
# Conditions: 10 µM
row,SMILES,growth
1,Cc1ccc(C(=O)N/C(=C2/OCCN2C)[P+](c2ccccc2)(c2ccccc2)c2ccccc2)cc1,86%
2,CN(C)c1ccc(/C=C/c2nc3ccccc3c(=O)n2CC(=O)Nc2ccc(Cl)cc2)cc1,76.4%
3,Cc1ccc(CNC(=O)Cc2ccc3c(c2)CN(C2CCC(=O)NC2=O)C3=O)cc1 (stereo unspecified),4.57% (active)
4,Cc1ccn2c(C(=O)c3ccccc3)cc(-c3cc(-c4ccc(N(C)C)cc4)c(C#N)c(N)n3)c2c1,61.9%
5,CCOP(=O)(OCC)O[C@H]1CCC(=O)[C@@H]2[C@H]1[C@H]1C[C@@H]3[C@@]4(C)CCCC(C)(C(=O)OC)[C@@H]4CC[C@@]23C=C1C(C)C (stereo partly specified),65.4%
6,C#CCNC(=O)CCC(=O)OC[C@]12CC[C@@H](C(=C)C)[C@@H]1C1CC[C@@H]3[C@@]4(C)CCCNC(C)(C)[C@@H]4CC[C@@]3(C)[C@]1(C)CC2 (stereo partly specified),19.2%
7,C/C(=N\N=C\c1ccc(N(C)C)cc1)c1ccc2c(c1)Nc1ccccc1S2,49.8%
8,O=C(Nc1ccc(Cl)c([N+](=O)[O-])c1)Nc1ccc(Cl)c([N+](=O)[O-])c1,1.65% (active)
9,COc1ccc(CN2[C@H](C(=O)NCc3ccc(C(=O)NO)cc3)Cc3c([nH]c4ccccc34)[C@H]2C2CC2)cc1,70.5%
10,O=C(NO)c1ccc(CNC(=O)[C@H]2Cc3c([nH]c4ccccc34)[C@H](c3ccc(Cl)cc3)N2)cc1,15.1%
11,O=C(Cn1nc(-c2ccccc2)ccc1=O)NN1C(=O)c2ccccc2C1=O,123%
12,OCc1[nH]nc2cc(Nc3ncc4ccc(Br)c(OC5CCC(O)CC5)c4n3)ccc12 (stereo unspecified),1.92% (active)
13,COc1cc2c3c(n(CCCNCCO)c(=O)c2cc1OC)-c1nc2c(cc1C3=O)OCO2,8.45% (active)
14,COc1ccc(CN2[C@H](C(=O)NCCCCCCC(=O)NO)Cc3c([nH]c4ccccc34)[C@H]2C2CC2)cc1,7.85% (active)
15,COc1ccc(C2N(c3ccc(Br)cc3)N=C(C(C)=O)N2[C@H]2[C@H](OC(C)=O)O[C@H](COC(C)=O)[C@@H](OC(C)=O)[C@@H]2OC(C)=O)cc1 (stereo partly specified),79.7%
16,CN1C(=O)N(C)C2SC(N/N=C/c3cccs3)=NC21 (stereo unspecified),26.5%
17,Cc1cc(C)nc(/N=C(\N)Nc2ccc(S(=O)(=O)Nc3nc(C)cc(C)n3)cc2)n1,111%
18,O=C(Cc1ccc2c(c1)CN(C1CCC(=O)NC1=O)C2=O)NCCc1ccccc1 (stereo unspecified),8.84% (active)
19,CCNCCCn1c2c(c3cc(OC)c(OC)cc3c1=O)C(=O)c1cc3c(nc1-2)OCO3,-89.2% (active)

row,SMILES,growth
1,O=C(CNc1nc(-c2ccccc2)cs1)Nc1ccc(Cl)cc1[N+](=O)[O-],-28.7% (active)
2,Cc1ccc2nc(-c3ccc(-c4nnc(SCC(=O)Nc5ccc(Cl)cc5)o4)cc3)[nH]c2c1,-3% (active)
3,Cc1ccc(C(=O)NNC(=O)CSc2nc3ccccc3c(=O)[nH]2)cc1,94.1%
4,CN(C)CCNC(=O)OCCCCOc1cc(O)c2c(=O)cc(-c3ccccc3)oc2c1,-9.43% (active)
5,CCCCSc1nc(Nc2ccc(/C(C)=N/NC(N)=S)cc2)c(C#N)c(-c2ccccc2)n1,19.8%
6,O=c1[nH]c2ccccc2cc1CSc1ccc(Nc2nccc(-c3ccc4c(c3)OCO4)n2)cc1,96%
7,COc1cc2oc(-c3cccc(C(=O)Nc4ccc(Cl)cc4)c3)cc(=O)c2c(OCCNC(=O)CNC(=O)OC(C)(C)C)c1OC,53.5%
8,Cc1ccc2nc(-c3ccc(-c4nnc(SCC(=O)Nc5ccc(Br)cc5)o4)cc3)[nH]c2c1,51%
9,COc1ccc(CN2[C@@H](C(=O)NCc3ccc(C(=O)NO)cc3)Cc3c([nH]c4ccccc34)[C@@H]2C)cc1,29.8%
10,O=C(CNc1nc(-c2ccccc2)cs1)Nc1cccc(Cl)c1,41.4%
11,NS(=O)(=O)c1ccc(NC(=O)CSc2ccc(-c3ccc(Cl)cc3)nn2)c(Br)c1,39.1%
12,Clc1ccc2c(N/N=C/c3c[nH]c4ccc(Br)cc34)ccnc2c1,-56.3% (active)
13,Cc1ccc(-c2ccc(SCC(=O)Nc3ccc(S(N)(=O)=O)cc3Br)nn2)cc1,39.5%
14,CC(=O)Nc1ccc(-c2cn(-c3cccc(C(=O)Nc4cccc(OC(F)(F)F)c4)c3)nn2)cn1,114%
15,CCOC(=O)N/C(=C1/OCCN1C)[P+](c1ccccc1)(c1ccccc1)c1ccccc1,76.6%
16,O=C(NO)c1ccc(CNc2nc(-c3ccccc3)c3ccccc3n2)cc1,-0.363% (active)
17,Cc1cc(C)nc(NS(=O)(=O)c2ccc(N/C(N)=N/c3nccc(-c4cccs4)n3)cc2)n1,96.9%
18,COc1cnc2c(c1)C(=O)c1c-2n(CCCNCCO)c(=O)c2cc(OC)c(OC)cc12,18.4%

# Source: PubChem BioAssay (NCI)
